# Source: PubChem BioAssay AID1117306 (National Center for Advancing Translational Sciences (NCATS), 2015)
# Calls of active or inactive are those of the source. Calls follow the shape of the full dose curve.
# Settings: Ebola virus entry assay, blue channel imaging
Compound,AC50,outcome
CCN(CC)CCNC(=O)c1c(C)[nH]c(/C=C2\C(=O)Nc3ccc(F)cc32)c1C,3.06 µM (active),–
COc1cccc2c1C(=O)c1c(O)c3c(c(O)c1C2=O)C[C@@](O)(C(C)=O)C[C@H]3O[C@H]1C[C@H](N)[C@H](O)[C@H](C)O1,3.43 µM (active),–
CC[C@]1(O)C[C@@H]2CN(CCc3c([nH]c4ccccc34)[C@@](C(=O)OC)(c3cc4c(cc3OC)N(C)[C@H]3[C@@](O)(C(=O)OC)[C@H](OC(C)=O)[C@]5(CC)C=CCN6CC[C@]43[C@@H]65)C2)C1,0.137 µM (active),–
CCCSc1ccc2nc(NC(=O)OC)[nH]c2c1,–,inactive
COC(=O)Nc1nc2ccc(C(=O)c3cccs3)cc2[nH]1,0.611 µM (active),–
CC[C@H]1OC(=O)[C@H](C)[C@@H](O[C@H]2C[C@@](C)(OC)[C@@H](O)[C@H](C)O2)C(C)[C@@H](O[C@@H]2O[C@H](C)C[C@H](N(C)C)[C@@H]2O)[C@](C)(OC)C[C@@H](C)C(=O)[C@H](C)[C@@H](O)[C@]1(C)O (stereo not given in full),6.85 µM (active),–
CO[C@H]1C[C@@H]2CC[C@@H](C)[C@@](O)(O2)C(=O)C(=O)N2CCCC[C@@H]2C(=O)O[C@H]([C@@H](C)C[C@@H]2CC[C@H](O)[C@H](OC)C2)CC(=O)[C@H](C)C=C(C)[C@@H](O)[C@@H](OC)C(=O)[C@H](C)C[C@H](C)C=CC=CC=C1C,–,inactive
CO[C@H]1C[C@@H]2CC[C@@H](C)[C@@](O)(O2)C(=O)C(=O)N2CCCC[C@@H]2C(=O)O[C@H]([C@H](C)C[C@@H]2CC[C@H](OCCO)[C@H](OC)C2)CC(=O)[C@H](C)C=C(C)[C@@H](O)[C@@H](OC)C(=O)[C@H](C)C[C@H](C)C=CC=CC=C1C,–,inactive
NCCCC(O)(P(=O)(O)O)P(=O)(O)O,–,inactive
COC1=CC(=O)C[C@@H](C)[C@]12Oc1c(Cl)c(OC)cc(OC)c1C2=O,–,inactive
Cc1nnc(C(C)C)n1C1C[C@H]2CC[C@@H](C1)N2CC[C@H](NC(=O)C1CCC(F)(F)CC1)c1ccccc1 (stereo not given in full),–,inactive
CCCCc1oc2ccc(NS(C)(=O)=O)cc2c1C(=O)c1ccc(OCCCN(CCCC)CCCC)cc1,4.85 µM (active),–
C[C@@H]1O[C@@H](O[C@H]2CC[C@@]3(C)[C@H](CC[C@@H]4[C@H]3C[C@@H](O)[C@]3(C)[C@@H](C5=CC(=O)OC5)CC[C@]43O)C2)C[C@H](O)[C@@H]1O[C@H]1C[C@H](O)[C@H](O[C@H]2C[C@H](O)[C@@H](O)[C@@H](C)O2)[C@H](C)O1 (stereo in doubt),–,inactive
CN1CCN(CCCN2c3ccccc3Sc3ccc(C(F)(F)F)cc32)CC1,9.68 µM (active),–
CCC1=C[C@@H]2CN(C1)Cc1c([nH]c3ccccc13)[C@@](C(=O)OC)(c1cc3c(cc1OC)N(C)[C@H]1[C@@](O)(C(=O)OC)[C@H](OC(C)=O)[C@]4(CC)C=CCN5CC[C@]31[C@@H]54)C2,0.153 µM (active),–
CC[C@H]1OC(=O)[C@H](C)[C@@H](O[C@H]2C[C@@](C)(OC)[C@@H](O)[C@H](C)O2)[C@H](C)[C@@H](O[C@@H]2O[C@H](C)C[C@H](N(C)C)[C@@H]2O)[C@](C)(O)C[C@@H](C)CN(C)[C@H](C)[C@@H](O)[C@]1(C)O,4.32 µM (active),–
CCCNCC(O)COc1ccccc1C(=O)CCc1ccccc1 (stereo not given),9.68 µM (active),–
COC(=O)Nc1nc2ccc(C(=O)c3ccccc3)cc2[nH]1,–,inactive
CC[C@]1(O)C[C@H]2CN(CCc3c([nH]c4ccccc34)[C@@](C(=O)OC)(c3cc4c(cc3OC)N(C=O)[C@H]3[C@@](O)(C(=O)OC)[C@H](OC(C)=O)[C@]5(CC)C=CCN6CC[C@]43[C@@H]65)C2)C1,0.153 µM (active),–
CN(C)CCOc1ccc(/C(=C(/CCCl)c2ccccc2)c2ccccc2)cc1,1.37 µM (active),–
